Inconclusive results are not listed. Active and inactive are the calls of the source. Unless noted, the call rests on the fitted dose curve; in most records, active means well fitted curve in the direction sought with a large enough effect; inconclusive means small, poorly fitted or top-dose-only effect, or another doubt; inactive means no such curve, though single readings can be large; an effect the other way counts as inactive or inconclusive.
Assays:
[1] = biological target: Ubiquitin carboxyl-terminal hydrolase 1 (Homo sapiens) (UniProt O94782); test: Inhibitors of USP1/UAF1: Pilot qHTS (AID 504865); further: potency means the concentration at half of the fitted maximal effect; nearly all actives have a fitted effect of over 35% in size
Chain of Ubiquitin carboxyl-terminal hydrolase 1 (Homo sapiens) (O94782 whole entry, looked up): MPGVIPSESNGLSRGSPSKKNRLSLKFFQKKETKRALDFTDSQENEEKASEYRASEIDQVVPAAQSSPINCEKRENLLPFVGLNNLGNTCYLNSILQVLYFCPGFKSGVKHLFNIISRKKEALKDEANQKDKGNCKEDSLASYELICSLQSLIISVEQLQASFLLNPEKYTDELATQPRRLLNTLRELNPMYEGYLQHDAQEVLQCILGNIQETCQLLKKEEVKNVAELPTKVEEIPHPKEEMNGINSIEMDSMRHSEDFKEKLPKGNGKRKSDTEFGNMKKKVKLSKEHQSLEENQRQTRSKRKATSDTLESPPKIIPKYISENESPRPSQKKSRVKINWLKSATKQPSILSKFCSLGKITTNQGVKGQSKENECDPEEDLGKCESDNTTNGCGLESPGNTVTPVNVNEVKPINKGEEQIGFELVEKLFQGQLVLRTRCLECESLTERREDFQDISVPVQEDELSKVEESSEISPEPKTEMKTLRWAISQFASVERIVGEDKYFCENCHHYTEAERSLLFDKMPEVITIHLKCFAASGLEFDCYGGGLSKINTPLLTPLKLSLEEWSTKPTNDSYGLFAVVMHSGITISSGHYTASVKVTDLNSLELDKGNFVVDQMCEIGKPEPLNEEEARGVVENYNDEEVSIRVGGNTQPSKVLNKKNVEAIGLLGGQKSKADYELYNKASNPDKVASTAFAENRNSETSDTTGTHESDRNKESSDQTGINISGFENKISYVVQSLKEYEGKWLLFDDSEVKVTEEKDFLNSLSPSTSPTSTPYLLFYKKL
Procedure, shortened: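 In 50mM HEPES pH 7.8 containing 0.5mM EDTA, 1mM TCEP, 0.1 mg/ml BSA and 0.01% Tween-20, 1nM USP1/UAF1 is exposed to compound for 15 min, then Ub-Rho (150nM final) is added and fluorescence is read over time.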

[2] = biological target: Luciferin 4-monooxygenase (Photinus pyralis) (UniProt P08659); test: Biochemical firefly luciferase enzyme assay for NPC (AID 624030);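 further: purified P. pyralis luciferase at 10 nM with luciferin and ATP substrate; nearly all actives have a fitted effect of over 70% in size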
Chain of Luciferin 4-monooxygenase (Photinus pyralis) (P08659 whole entry, looked up): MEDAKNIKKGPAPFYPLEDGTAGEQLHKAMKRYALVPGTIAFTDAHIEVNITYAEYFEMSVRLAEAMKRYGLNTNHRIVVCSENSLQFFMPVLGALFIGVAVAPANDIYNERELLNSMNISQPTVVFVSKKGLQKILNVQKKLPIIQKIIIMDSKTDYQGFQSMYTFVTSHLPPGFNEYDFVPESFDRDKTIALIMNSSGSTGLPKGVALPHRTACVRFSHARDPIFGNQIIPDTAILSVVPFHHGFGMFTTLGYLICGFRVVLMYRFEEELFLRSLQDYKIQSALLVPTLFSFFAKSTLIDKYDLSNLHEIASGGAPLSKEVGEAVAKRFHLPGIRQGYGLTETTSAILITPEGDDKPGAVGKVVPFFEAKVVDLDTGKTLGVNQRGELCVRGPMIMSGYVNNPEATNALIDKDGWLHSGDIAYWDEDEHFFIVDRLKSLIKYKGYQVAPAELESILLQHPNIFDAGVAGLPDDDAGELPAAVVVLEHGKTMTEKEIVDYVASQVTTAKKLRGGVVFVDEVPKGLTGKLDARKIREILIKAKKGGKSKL
Procedure, shortened: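 Direct inhibition of firefly luciferase enzyme (10 nM final, 50 mM Tris Acetate) assessed by luminescence within 5 minutes. Percent activity scaled between DMSO and PTC124 positive control, with concentration-effect curves classified by fit quality and response.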

[3] = S16 Schwann cell viability assay (CellTiter-Glo assay) (AID 624031); further: potency means the concentration at half of the fitted maximal effect; nearly all actives have a fitted effect of over 70% in size
Procedure, shortened: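 Native S16 Schwann cells (rat), serum-containing medium, overnight attachment then 24 h drug exposure at 37 °C/5% CO2. CellTiter-Glo ATP signal; normalized to cell-free and vehicle wells.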

[4] = S16 Schwann cell PMP22 intronic element firefly luciferase assay (AID 624032); further: potency means the concentration at half of the fitted maximal effect; nearly all actives have a fitted effect of over 30% in size
Procedure, shortened: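 Luciferase reporter of PMP22 intronic-element expression in stably transfected S16 rat Schwann cells, read by ONE-Glo luminescence after 24 h compound exposure at 37 C. Activity scaled between DMSO (0%) and positive-control PTC124; concentration-effect curves quality-classified.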

[5] = S16 Schwann cell PMP22 intronic element beta-lactamase assay (AID 624044; calls by dose curve; further: potency means the concentration at half of the fitted maximal effect; nearly all actives have a fitted effect of over 15% in size)
Procedure, shortened: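 Rat S16 Schwann cells with beta-Lac driven by a PMP22 intronic element, compound-treated 24 h at 37 °C. LiveBLAzer FRET B/G read: 460 nm normalized to potassium clavulanate vs DMSO; 535 nm FRET as viability; concentration-effect curves classified.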

[6] = qHTS Assay for Identifying Gametocytocidal Compounds (AID 743244); further: potency means the concentration at half of the fitted maximal effect; conditions: P. falciparum 3D7 stage III-V gametocytes, alamarBlue, 72 h; max response: active compounds read low
Procedure, shortened: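 A resazurin-based viability read-out was applied to mature P. falciparum gametocytes: 72 h compound treatment, then 24 h dye incubation, with falling fluorescence signalling gametocytocidal effect.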

3D7 = test: qHTS profiling for inhibitors of Plasmodium falciparum proliferation (AID 504749); further: potency means the concentration at half of the fitted maximal effect; nearly all actives have a fitted effect of over 60% in size; conditions: P. falciparum in erythrocytes, SYBR Green DNA, 72 h; series mostly up to 28.7 µM
Procedure, shortened: (§1)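 Infected RBCs, 0.3% parasitemia/2.5% Hct final; cpd 72 h, 37 C, 5% CO2; lysis buffer with saponin/triton/SYBR Green I, o/n RT dark; FI 485/535; norm. to artemisinin (0.29 uM) and DMSO.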

7G8 = test: as above; conditions: P. falciparum in erythrocytes, SYBR Green DNA, 72 h; series mostly up to 28.7 µM
Procedure, shortened: as §1

AA1029 = test: as above; conditions: P. falciparum in erythrocytes, SYBR Green DNA, 72 h; series mostly up to 28.7 µM
Procedure, shortened: as §1

AS120 = test: as above; conditions: P. falciparum in erythrocytes, SYBR Green DNA, 72 h; series mostly up to 28.7 µM
Procedure, shortened: as §1

ATS189 = test: as above; conditions: P. falciparum in erythrocytes, SYBR Green DNA, 72 h; series mostly up to 28.7 µM
Procedure, shortened: as §1

ATS95 = test: as above; conditions: P. falciparum in erythrocytes, SYBR Green DNA, 72 h; series mostly up to 28.7 µM
Procedure, shortened: as §1

C2A = test: as above; conditions: P. falciparum in erythrocytes, SYBR Green DNA, 72 h; series mostly up to 28.7 µM
Procedure, shortened: as §1

CP185 = test: as above; conditions: P. falciparum in erythrocytes, SYBR Green DNA, 72 h; series mostly up to 28.7 µM
Procedure, shortened: as §1

CP191 = test: as above; conditions: P. falciparum in erythrocytes, SYBR Green DNA, 72 h; series mostly up to 28.7 µM
Procedure, shortened: as §1

CP192 = test: as above; conditions: P. falciparum in erythrocytes, SYBR Green DNA, 72 h; series mostly up to 28.7 µM
Procedure, shortened: as §1

CP194 = test: as above; conditions: P. falciparum in erythrocytes, SYBR Green DNA, 72 h; series mostly up to 28.7 µM
Procedure, shortened: as §1

CP201 = test: as above; conditions: P. falciparum in erythrocytes, SYBR Green DNA, 72 h; series mostly up to 28.7 µM
Procedure, shortened: as §1

CP203 = test: as above; conditions: P. falciparum in erythrocytes, SYBR Green DNA, 72 h; series mostly up to 28.7 µM
Procedure, shortened: as §1

CP211 = test: as above; conditions: P. falciparum in erythrocytes, SYBR Green DNA, 72 h; series mostly up to 28.7 µM
Procedure, shortened: as §1

CP215 = test: as above; conditions: P. falciparum in erythrocytes, SYBR Green DNA, 72 h; series mostly up to 28.7 µM
Procedure, shortened: as §1

CP217 = test: as above; conditions: P. falciparum in erythrocytes, SYBR Green DNA, 72 h; series mostly up to 28.7 µM
Procedure, shortened: as §1

CP237 = test: as above; conditions: P. falciparum in erythrocytes, SYBR Green DNA, 72 h; series mostly up to 28.7 µM
Procedure, shortened: as §1

CP238 = test: as above; conditions: P. falciparum in erythrocytes, SYBR Green DNA, 72 h; series mostly up to 28.7 µM
Procedure, shortened: as §1

CP247 = test: as above; conditions: P. falciparum in erythrocytes, SYBR Green DNA, 72 h; series mostly up to 28.7 µM
Procedure, shortened: as §1

CP250 = test: as above; conditions: P. falciparum in erythrocytes, SYBR Green DNA, 72 h; series mostly up to 28.7 µM
Procedure, shortened: as §1

CP252 = test: as above; conditions: P. falciparum in erythrocytes, SYBR Green DNA, 72 h; series mostly up to 28.7 µM
Procedure, shortened: as §1

CP256 = test: as above; conditions: P. falciparum in erythrocytes, SYBR Green DNA, 72 h; series mostly up to 28.7 µM
Procedure, shortened: as §1

CP260 = test: as above; conditions: P. falciparum in erythrocytes, SYBR Green DNA, 72 h; series mostly up to 28.7 µM
Procedure, shortened: as §1

CP262 = test: as above; conditions: P. falciparum in erythrocytes, SYBR Green DNA, 72 h; series mostly up to 28.7 µM
Procedure, shortened: as §1

CP265 = test: as above; conditions: P. falciparum in erythrocytes, SYBR Green DNA, 72 h; series mostly up to 28.7 µM
Procedure, shortened: as §1

CP266 = test: as above; conditions: P. falciparum in erythrocytes, SYBR Green DNA, 72 h; series mostly up to 28.7 µM
Procedure, shortened: as §1

CP268 = test: as above; conditions: P. falciparum in erythrocytes, SYBR Green DNA, 72 h; series mostly up to 28.7 µM
Procedure, shortened: as §1

Measured: Potency

CCCCCCCCCC[N+](C)(C)CCCCCCCCCC
inactive: [2]
active: [1] 31.6 µM | [3] 18.1 µM | [4] 16.1 µM | [5] 25.1 µM | [6] 7.94 µM | 3D7 2 µM | 7G8 2 µM | AA1029 7.08 µM | AS120 6.31 µM | ATS189 7.08 µM | ATS95 6.31 µM | C2A 4.47 µM | CP185 4.47 µM | CP191 3.98 µM | CP192 4.78 µM | CP194 6.75 µM | CP201 9.53 µM | CP203 6.75 µM | CP211 9.53 µM | CP215 8.49 µM | CP217 4.47 µM | CP237 7.08 µM | CP238 5.62 µM | CP247 4.47 µM | CP250 4.47 µM | CP252 7.08 µM | CP256 4.47 µM | CP260 3.98 µM | CP262 5.36 µM | CP265 5.01 µM | CP266 6.75 µM | CP268 6.01 µM

Reference: PubChem BioAssay (NCATS)
